In PubChem BioAssay (Tox21):
Inconclusive results are not listed. Active and inactive are the calls of the source. Unless noted, calls follow the shape of the dose curve; as a rule, active = well fitted curve in the direction sought with a large enough effect in the repeat runs; inconclusive = weak or mixed curves; inactive = no such curve, though single readings can be large; an effect the other way counts as inactive or inconclusive.

Columns and labels:
[1] = target: Peroxisome proliferator-activated receptor delta (Homo sapiens) (UniProt Q03181); assay: qHTS assay to identify small molecule agonists of the peroxisome proliferator-activated receptor delta (PPARd) signaling pathway (AID 743212; calls by dose curve; also: % is scaled to controls: 0 for no effect and ±100 for the full control effect)
Chain of Peroxisome proliferator-activated receptor delta (Homo sapiens) (Q03181 whole entry, looked up): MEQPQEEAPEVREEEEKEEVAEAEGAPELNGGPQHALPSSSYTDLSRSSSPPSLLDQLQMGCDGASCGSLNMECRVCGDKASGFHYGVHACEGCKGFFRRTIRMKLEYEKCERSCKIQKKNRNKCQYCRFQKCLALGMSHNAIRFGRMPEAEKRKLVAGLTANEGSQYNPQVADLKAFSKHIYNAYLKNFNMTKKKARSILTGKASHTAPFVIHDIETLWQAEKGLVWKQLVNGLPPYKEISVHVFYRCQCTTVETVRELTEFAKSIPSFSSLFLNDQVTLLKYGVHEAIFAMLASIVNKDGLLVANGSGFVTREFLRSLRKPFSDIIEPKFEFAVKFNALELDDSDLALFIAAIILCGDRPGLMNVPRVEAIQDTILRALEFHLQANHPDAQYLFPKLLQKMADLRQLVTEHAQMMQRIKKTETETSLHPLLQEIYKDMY
Summary of the method: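 HEK293H PPARd-bla cells; 5 h preincubation 37 C/5% CO2; compound (DMSO) 37 C; LiveBLAzer B/G FRET substrate 2 h RT; fluorescence intensity.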

[2] = qHTS assay to identify small molecule antagonists of the peroxisome proliferator-activated receptor delta (PPARd) signaling pathway - cell viability counter screen (AID 743213); also: % is scaled to controls: 0 for no effect and ±100 for the full control effect; nearly all actives have a fitted effect of over 50% in size
Summary of the method: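 PPARd-bla HEK293H cells were treated with compounds plus agonist L165041 (300 nM final) for 17 h at 37 C. Viability was then read in the same wells by CellTiter-Glo luminescence after 30 min at room temperature.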

[3] = target: Peroxisome proliferator-activated receptor delta (Homo sapiens) (UniProt Q03181); assay: qHTS assay to identify small molecule antagonists of the peroxisome proliferator-activated receptor delta (PPARd) signaling pathway (AID 743215; active = well fitted inhibition curve with a large enough effect in the signal ratio in the repeat runs, not every such curve was filed as active; the % refers to the signal ratio;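 also: cells stimulated with agonist L165041 at 300 nM final during compound exposure; series mostly up to about 62 µM; % is scaled to controls: 0 for no effect and ±100 for the full control effect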)
Summary of the method: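 Inhibition of L165041-driven (300 nM final) PPARd signaling is scored in HEK293H UAS-bla cells. Exposure lasts 17 h at 37 C; beta-lactamase activity is then read by FRET substrate fluorescence after 2 h at room temperature.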

[4] = target: Bile acid receptor (Homo sapiens) (UniProt Q96RI1); assay: qHTS assay to identify small molecule antagonists of the farnesoid-X-receptor (FXR) signaling pathway (AID 743217; active = well fitted inhibition curve with a large enough effect in the signal ratio in the repeat runs, not every such curve was filed as active; the % refers to the signal ratio; also: % is scaled to controls: 0 for no effect and ±100 for the full control effect)
Chain of Bile acid receptor (Homo sapiens) (Q96RI1 whole entry, looked up): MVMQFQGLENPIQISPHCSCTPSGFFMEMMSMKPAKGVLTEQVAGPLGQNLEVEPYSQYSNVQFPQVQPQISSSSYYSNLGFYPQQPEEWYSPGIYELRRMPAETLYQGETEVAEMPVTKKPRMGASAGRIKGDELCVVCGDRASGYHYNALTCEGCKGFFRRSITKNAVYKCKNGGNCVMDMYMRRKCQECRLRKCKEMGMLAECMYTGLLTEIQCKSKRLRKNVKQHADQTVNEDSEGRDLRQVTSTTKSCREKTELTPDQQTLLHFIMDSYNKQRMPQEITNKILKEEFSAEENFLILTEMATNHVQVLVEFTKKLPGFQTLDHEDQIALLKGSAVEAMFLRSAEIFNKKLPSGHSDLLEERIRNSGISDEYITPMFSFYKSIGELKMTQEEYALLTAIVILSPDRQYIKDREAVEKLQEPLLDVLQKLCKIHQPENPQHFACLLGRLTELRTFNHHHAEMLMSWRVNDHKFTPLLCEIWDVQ
Summary of the method: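 Antagonist mode against 50 uM (final) chenodeoxycholic acid stimulation in FXR-bla HEK 293T cells, 16 h at 37 °C. Inhibition detected as reduced beta-lactamase activity via LiveBLAzer B/G FRET fluorescence after 2 h at room temperature.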

[5] = target: Bile acid receptor (Homo sapiens) (UniProt Q96RI1); assay: qHTS assay to identify small molecule agonists of the farnesoid-X-receptor (FXR) signaling pathway (AID 743220; active = well fitted activation curve with a large enough effect in the signal ratio in the repeat runs, not every such curve was filed as active; the % refers to the signal ratio; also: % is scaled to controls: 0 for no effect and ±100 for the full control effect)
Summary of the method: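 Beta-lactamase reporter under UAS control in GeneBLAzer FXR HEK 293T cells (5000/well) measured with LiveBLAzer FRET substrate after 2 h at room temperature. Compound exposure lasted 16 h at 37C.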

[6] = qHTS assay to identify small molecule antagonists of the farnesoid-X-receptor (FXR) signaling pathway - cell viability counter screen (AID 743221; active = well fitted cell-killing curve with a large enough effect in the repeat runs, not every such curve was filed as active; also: % is scaled to controls: 0 for no effect and ±100 for the full control effect; nearly all actives have a fitted effect of over 50% in size)
Summary of the method: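 Here viability was scored by luminescence after CellTiter-Glo addition to wells already read for beta-lactamase. Prior treatment: compound plus CDCA (50 uM final), 16 h, 37 C, HEK 293T FXR-bla cells.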

[7] = target: Vitamin D3 receptor (Homo sapiens) (UniProt P11473); assay: qHTS assay to identify small molecule agonists of the vitamin D receptor (VDR) signaling pathway (AID 743222; calls by dose curve; also: % is scaled to controls: 0 for no effect and ±100 for the full control effect)
Chain of Vitamin D3 receptor (Homo sapiens) (P11473 whole entry, looked up): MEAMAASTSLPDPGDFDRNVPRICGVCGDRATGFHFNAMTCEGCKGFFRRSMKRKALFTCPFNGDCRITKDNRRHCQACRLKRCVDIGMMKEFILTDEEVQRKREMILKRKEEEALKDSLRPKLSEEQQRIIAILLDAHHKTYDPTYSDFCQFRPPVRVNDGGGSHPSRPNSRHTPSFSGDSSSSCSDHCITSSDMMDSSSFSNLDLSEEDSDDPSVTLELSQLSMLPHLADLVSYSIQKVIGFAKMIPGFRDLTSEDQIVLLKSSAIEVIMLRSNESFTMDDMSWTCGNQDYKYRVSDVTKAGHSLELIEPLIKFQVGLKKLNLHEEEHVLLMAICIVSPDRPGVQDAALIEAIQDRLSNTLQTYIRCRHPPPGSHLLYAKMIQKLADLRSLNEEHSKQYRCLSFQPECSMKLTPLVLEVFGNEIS
Summary of the method: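 Quantitative HTS agonist-mode screen: compounds in DMSO were pin-transferred onto VDR-bla cells and incubated 16 h at 37C, 5% CO2. Reporter activity was detected with LiveBLAzer B/G FRET substrate after 2 h at room temperature.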

[8] = target: Vitamin D3 receptor (Homo sapiens) (UniProt P11473); assay: qHTS assay to identify small molecule antagonists of the vitamin D receptor (VDR) signaling pathway (AID 743223; active = well fitted inhibition curve with a large enough effect in the signal ratio in the repeat runs, not every such curve was filed as active; the % refers to the signal ratio; also: % is scaled to controls: 0 for no effect and ±100 for the full control effect)
Summary of the method: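 Inhibition of agonist-driven VDR signalling is scored in VDR-bla cells: 3 nM final 1alpha,25-dihydroxyvitamin D3 plus compound, 16 h at 37C, then beta-lactamase detection by FRET substrate fluorescence after 2 h.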

[9] = qHTS assay to identify small molecule agonists of the vitamin D receptor (VDR) signaling pathway - cell viability counter screen (AID 743224); also: series mostly up to about 63 µM; % is scaled to controls: 0 for no effect and ±100 for the full control effect; nearly all actives have a fitted effect of over 50% in size
Summary of the method: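 Viability is measured in the same wells as the VDR-bla reporter assay: after 16 h compound treatment and 2 h substrate loading, CellTiter-Glo is added and luminescence read 30 min later.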

[10] = qHTS assay to identify small molecule agonists of the NFkB signaling pathway (AID 1159509; active = well fitted curve in the direction sought with a large enough effect in the signal ratio in the repeat runs, not every such curve was filed as active; the % refers to the signal ratio)
Summary of the method: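 ME-180 NFkB-bla, 2,000 cells/well, overnight plating; cpd pinned in DMSO, 5 h 37 C; B/G FRET substrate 1.5 h RT; ex 405, em 460/530 nm.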

[11] = qHTS assay to identify small molecule agonists of the NFkB signaling pathway - cell viability counter screen (AID 1159515; calls by dose curve; also: series mostly up to about 61 µM; % is scaled to controls: 0 for no effect and ±100 for the full control effect; nearly all actives have a fitted effect of over 55% in size)
Summary of the method: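 Multiplexed viability readout: after the 5 hr compound exposure and 1.5 hr FRET substrate step, CellTiter-Glo reagent went into the same NFkB-bla ME-180 wells; ATP luminescence was measured after 30 min at room temperature.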

[12] = qHTS assay to identify small molecule agonists of the endoplasmic reticulum stress response signaling pathway (AID 1159516; active = well fitted activation curve with a large enough effect in the signal ratio in the repeat runs, not every such curve was filed as active; the % refers to the signal ratio; also: % is scaled to controls: 0 for no effect and ±100 for the full control effect)
Summary of the method: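 Tox21 10K library screened in quantitative HTS format on ESRE-bla HeLa cells, a beta-lactamase reporter under ER stress response element control; 5 hr treatment, FRET read.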

[13] = qHTS assay to identify small molecule agonists of the endoplasmic reticulum stress response signaling pathway - cell viability counter screen (AID 1159517; calls by dose curve; also: series mostly up to about 61 µM; % is scaled to controls: 0 for no effect and ±100 for the full control effect; nearly all actives have a fitted effect of over 50% in size)
Summary of the method: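 HeLa cells carrying an ESRE-driven beta-lactamase reporter receive compound for 5 hr at 37 C. Cell viability is then gauged with CellTiter-Glo by luminescence, 30 min at room temperature.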

[14] = qHTS assay to identify small molecule antagonists of the retinoid-related orphan receptor gamma (ROR-gamma) signaling pathway - cell viability counter screen (AID 1159520)
Summary of the method: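 Cytotoxicity was read from cellular ATP (CellTiter-Glo luminescence) after 16 hr at 37 C with 1 uM doxycycline induction. The inducer was added 2 hr after compound transfer to Tet-on ROR gamma CHO cells.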

[15] = target: Nuclear receptor ROR-gamma (Homo sapiens) (UniProt P51449); assay: qHTS assay to identify small molecule antagonists of the retinoid-related orphan receptor gamma (ROR-gamma) signaling pathway (AID 1159521)
Summary of the method: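 Test compounds were applied to Tet-on RORγ CHO cells 2 h ahead of doxycycline hyclate (1 uM final). Luciferase reporter activity was quantified by luminescence after 16 h at 37 C and 5% CO2.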

[16] = qHTS assay to identify small molecule agonists of the AP-1 signaling pathway - cell viability counter screen (AID 1159525; calls by dose curve; also: nearly all actives have a fitted effect of over 55% in size)
Summary of the method: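 Luminescent ATP readout (Cell Titer Glo, 30 min RT), normalised to DMSO and tetra n-octyl ammonium bromide controls. Cells were ME-180 AP-1-bla in 0.5% dialyzed FBS Opti-MEM, with a 5 h, 37 °C compound exposure.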

[17] = qHTS assay to identify small molecule agonists of the AP-1 signaling pathway (AID 1159526; calls by dose curve; also: % is scaled to controls: 0 for no effect and ±100 for the full control effect)
[18] = qHTS assay to identify small molecule agonists of the peroxisome proliferator-activated receptor delta (PPARd) signaling pathway - cell viability counter screen (AID 743211); also: % is scaled to controls: 0 for no effect and ±100 for the full control effect; nearly all actives have a fitted effect of over 55% in size
Summary of the method: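 In the same wells used for beta-lactamase reporter measurement, cytotoxicity is scored by CellTiter-Glo. HEK293H PPARd-bla cells receive compound for 17 h at 37C following a 5 h settling period.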

[19] = qHTS assay to identify small molecule antagonists of the vitamin D receptor (VDR) signaling pathway - cell viability counter screen (AID 743225)
Summary of the method: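 Compounds were pinned onto VDR-bla HEK 293T cells together with 1-alpha,25-dihydroxyvitamin D3 at 3 nM final. After 16 h at 37C and 5% CO2 plus the reporter readout, cell viability was measured by CellTiter-Glo luminescence (30 min, room temperature).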

[20] = qHTS assay to identify small molecule agonists of the farnesoid-X-receptor (FXR) signaling pathway - cell viability counter screen (AID 743218); also: % is scaled to controls: 0 for no effect and ±100 for the full control effect; nearly all actives have a fitted effect of over 45% in size
Summary of the method: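 Cytotoxicity counter-screen run in parallel, same wells: FXR-UAS-bla HEK 293T cells dosed 16 h at 37 C, viability read by CellTiter-Glo luminescence after 30 min at room temperature.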

COc1cc(C[C@@H](C)N)c(OC)cc1C
inactive: outcome [1] | outcome [2] | outcome [3] | Potency [4] | outcome [5] | outcome [6] | outcome [7] | outcome [8] | Potency [9] | outcome [10] | outcome [11] | outcome [12] | Potency [13] | Potency [14] | Potency [15] | Potency [16] | outcome [17]

CN1CCN(C(=O)O[C@H]2c3nccnc3C(=O)N2c2ccc(Cl)cn2)CC1
inactive: Potency [18] | outcome [2] | Potency [4] | outcome [5] | outcome [6] | outcome [7] | outcome [8] | Potency [9] | outcome [19] | outcome [10] | outcome [11] | outcome [12] | Potency [13] | Potency [14] | Potency [15] | Potency [16] | outcome [17]

CCCCP(CCCC)CCCC
inactive: outcome [1] | outcome [2] | outcome [3] | Potency [4] | outcome [6] | outcome [7] | outcome [8] | Potency [9] | outcome [10] | outcome [11] | outcome [12] | Potency [13] | Potency [14] | Potency [15] | Potency [16] | outcome [17]

CN1C(=S)CN=C(c2ccccc2)c2cc(Cl)ccc21
inactive: outcome [1] | outcome [3] | Potency [4] | Potency [20] | outcome [5] | outcome [6] | outcome [8] | Potency [9] | outcome [19] | outcome [10] | outcome [11] | outcome [12] | Potency [13] | Potency [14] | Potency [15] | Potency [16] | outcome [17]

CC(C)(C)OC(=O)c1ncn2c1[C@@H]1CCCN1C(=O)c1c(Br)cccc1-2
inactive: outcome [1] | outcome [2] | Potency [20] | outcome [6] | outcome [8] | Potency [9] | outcome [19] | outcome [10] | outcome [11] | outcome [12] | Potency [13] | Potency [14] | Potency [15] | Potency [16] | outcome [17]

CC(=O)C(Cl)Cl
inactive: outcome [1] | outcome [2] | outcome [3] | Potency [4] | Potency [20] | outcome [5] | outcome [6] | Potency [9] | outcome [19] | outcome [10] | outcome [11] | outcome [12] | Potency [13] | Potency [14] | Potency [15] | Potency [16] | outcome [17]

CC1=C(C(=O)O)N2C(=O)[C@@H](N)[C@H]2SC1
inactive: Potency [18] | outcome [1] | outcome [3] | Potency [20] | outcome [6] | outcome [8] | Potency [9] | outcome [10] | outcome [11] | outcome [12] | Potency [13] | activity, negative = cytotoxicity [14] 0.102% [at 19 µM] | activity change, negative = inhibition [15] 27.3% [at 19 µM] | viability change, negative = cytotoxic [16] 19.2% [at 15.8 µM] | activation [17] -1.04% [at 15.8 µM]

N#Cc1ccncc1
inactive: Potency [18] | outcome [1] | outcome [3] | outcome [6] | outcome [7] | Potency [9] | outcome [19] | outcome [10] | outcome [11] | outcome [12] | Potency [13] | Potency [14] | Potency [15] | Potency [16] | outcome [17]

CCOC(=O)N(C)C(=O)CSP(=S)(OCC)OCC
inactive: outcome [1] | outcome [2] | Potency [20] | outcome [5] | outcome [6] | outcome [7] | Potency [9] | outcome [10] | outcome [11] | outcome [12] | Potency [13] | Potency [14] | Potency [15] | Potency [16] | outcome [17]

[Cl][Sn]([Cl])([Cl])[Cl]
inactive: outcome [1] | outcome [2] | Potency [20] | outcome [6] | outcome [7] | Potency [9] | outcome [19] | outcome [10] | outcome [11] | outcome [12] | Potency [13] | Potency [14] | Potency [15] | Potency [16] | outcome [17]

COc1cc(OC)nc(Sc2cccc(Cl)c2C(=O)O)n1
inactive: Potency [18] | Potency [20] | outcome [6] | outcome [7] | outcome [8] | Potency [9] | outcome [10] | outcome [11] | outcome [12] | Potency [13] | Potency [14] | Potency [15] | Potency [16] | outcome [17]

NC(=S)C(N)=S
inactive: outcome [1] | outcome [3] | Potency [4] | outcome [5] | outcome [6] | outcome [7] | outcome [19] | outcome [10] | outcome [11] | outcome [12] | Potency [13] | Potency [14] | Potency [15] | Potency [16] | outcome [17]

CC(=O)CC(c1ccc(Cl)cc1)c1c(O)c2ccccc2oc1=O (stereo not drawn)
inactive: Potency [18] | outcome [1] | outcome [3] | Potency [20] | outcome [6] | outcome [7] | Potency [9] | outcome [19] | outcome [10] | outcome [11] | outcome [12] | Potency [13] | Potency [14] | Potency [15] | Potency [16] | outcome [17]

O=C(CCCN1CCC(n2c(=O)[nH]c3ccccc32)CC1)c1ccc(F)cc1
inactive: Potency [18] | outcome [2] | Potency [20] | outcome [6] | outcome [7] | outcome [19] | outcome [10] | outcome [11] | outcome [12] | Potency [13] | Potency [14] | Potency [15] | Potency [16] | outcome [17]

CN/C(=N\[N+](=O)[O-])NCC1CCOC1 (stereo not drawn)
inactive: Potency [18] | outcome [2] | Potency [4] | Potency [20] | outcome [5] | outcome [6] | outcome [7] | outcome [8] | outcome [19] | outcome [10] | outcome [11] | outcome [12] | Potency [13] | Potency [14] | Potency [15] | Potency [16] | outcome [17]

CC(C)(C)C(=O)C(Oc1ccc(Cl)cc1)n1cncn1 (stereo not drawn)
inactive: Potency [18] | outcome [1] | outcome [3] | Potency [20] | outcome [6] | outcome [7] | Potency [9] | outcome [19] | outcome [10] | outcome [11] | outcome [12] | Potency [13] | Potency [14] | Potency [15] | Potency [16] | outcome [17]

O=P(O)(Oc1ccccc1)Oc1ccccc1
inactive: Potency [18] | Potency [4] | Potency [20] | outcome [5] | outcome [6] | outcome [8] | Potency [9] | outcome [19] | outcome [10] | outcome [11] | outcome [12] | Potency [13] | Potency [14] | Potency [15] | Potency [16] | outcome [17]

O=C(CCN1CC1)OCC(CO)(COC(=O)CCN1CC1)COC(=O)CCN1CC1
inactive: Potency [18] | outcome [2] | Potency [4] | Potency [20] | outcome [5] | outcome [6] | Potency [9] | outcome [19] | outcome [10] | outcome [11] | outcome [12] | Potency [13] | Potency [14] | Potency [15] | Potency [16] | outcome [17]
